Data reported in article PMC5540273 (PLoS ONE, 2017).

What was measured:
Conditions in all cases: concentration: 1 μM, replicates: in singlicate; n = 1
[1] = tested on: CAMK2G
[2] = tested on: CAMK4
[3] = tested on: CAMKK1
[4] = tested on: CAMKK2
[5] = tested on: CASK
[6] = tested on: T1, CDC2L1
T1 construct: gene CDK11B

[7] = tested on: CDC2L2
[8] = tested on: T2, CDC2L5
T2 construct: gene CDK13

[9] = tested on: T3, CDK11
T3 construct: gene CDK19

[10] = tested on: CDK2

Measured: %Inh
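Further: KINOMEscan kinase panel screen.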

Nc1ncnc2c1ncn2-c1ccc(Cl)cc1 [AH2635]
13%: [1]
10%: [4]
28%: [7]
0%: all other assays above

Cc1cc(Nc2nc(-c3cccc(C)n3)nc3ccccc23)ccn1 [GW872411]
7%: [5]
0%: all other assays above

CCS(=O)c1ccc(-c2coc3ccc(-c4nnc(C)o4)cc23)cc1 (stereo not shown)
14%: [8]
0%: all other assays above

CCn1c(-c2ccoc2)nc2cnccc21 [SB-733887]
6%: [1] | [7]
4%: [3] | [4] | [10]
3%: [5]
0%: all other assays above
